Screening data as filed in PubChem BioAssay.
This is a sample that favours compounds with a hit; in the whole collection about 10% have one here.
3T3 cytotox = kills NIH 3T3 cells; NIH 3T3 viability, CellTiter-Glo ATP luminescence, 48-72 h; Potency, µM (series often up to 96.7 µM), inactives show top-dose activity change, negative = cytotoxicity, hits mostly inhibitors; actives 4.3% (n = 94,000); AID 1345082; further: on the % scale 0 is the no-effect control and ±100 the full control effect; nearly all actives have a fitted effect of over 55% in size
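Cytotoxicity was measured by CellTiter-Glo ATP luminescence after 48 or 72 h compound exposure at 37 °C. Mouse NIH 3T3 fibroblasts were seeded at 400 cells/well and dosed by 23 nL pin transfer.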
GPT2 inhibitor = blocks human glutamate pyruvate transaminase 2; Q8TD30; Recombinant GPT2, coupled pyruvate oxidase/HRP Amplex Red fluorescence; Potency, µM (doses to about 57.7 µM), inactives show top-dose activity change, negative = inhibition, hits mostly inhibitors; actives 0.25% (n = 100,000); further: on the % scale 0 is the no-effect control and ±100 the full control effect; nearly all actives have a fitted effect of over 60% in size
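Fluorescence of coupled pyruvate oxidase/HRP/Amplex Red system (50uM Amplex, 30 min, dark) reports pyruvate formed by GPT2. Enzyme reaction: 10ng/uL GPT2, 2mM L-alanine, 250uM a-KG, 30 min room temperature, pH 7.5; 50uM AOA control.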
HEK cytotox = HEK 293 cell cytotoxicity. HEK 293 viability, ATP luminescence (CellTiter-Glo), 48-72 h. Potency, µM (doses to about 115 µM), without a hit: top-dose activity change, negative = cytotoxicity, most hits filed as inhibitors. actives 6.6% (n = 94,000). AID 1345083; further: on the % scale 0 is the no-effect control and ±100 the full control effect; nearly all actives have a fitted effect of over 60% in size
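Viability of HEK 293 cells, plated at 250 cells/well, was judged by cellular ATP after compound treatment for 48 or 72 hr. Luminescence was imaged 10 min after CellTiter-Glo addition at room temperature.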
FLuc inh-1 = Photinus pyralis luciferase inhibition. P08659. purified P. pyralis luciferase, luminescence, biochemical. Potency, µM (titrated, usually from 115 µM), usual class: inhibitors. actives 2.5% (n = 76,000); further: on the % scale 0 is the no-effect control and ±100 the full control effect; nearly all actives have a fitted effect of over 65% in size
Target sequence (P08659 whole entry, looked up): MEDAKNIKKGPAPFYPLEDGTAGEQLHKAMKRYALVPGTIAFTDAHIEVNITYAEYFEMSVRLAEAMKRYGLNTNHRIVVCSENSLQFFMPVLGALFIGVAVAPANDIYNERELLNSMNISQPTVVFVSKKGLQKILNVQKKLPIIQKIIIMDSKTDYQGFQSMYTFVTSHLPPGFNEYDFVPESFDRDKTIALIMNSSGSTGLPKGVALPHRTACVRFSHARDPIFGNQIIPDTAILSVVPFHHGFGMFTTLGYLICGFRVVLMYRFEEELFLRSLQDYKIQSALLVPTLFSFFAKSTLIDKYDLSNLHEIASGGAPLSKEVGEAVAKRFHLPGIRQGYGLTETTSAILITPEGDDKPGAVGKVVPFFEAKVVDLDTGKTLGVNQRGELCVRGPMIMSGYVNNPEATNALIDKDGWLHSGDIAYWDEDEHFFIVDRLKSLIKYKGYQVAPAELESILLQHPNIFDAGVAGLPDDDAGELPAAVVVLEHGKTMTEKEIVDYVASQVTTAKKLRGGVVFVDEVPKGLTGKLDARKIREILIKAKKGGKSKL
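Purified 10nM P. pyralis luciferase with 10uM D-luciferin and 10uM ATP in 50mM Tris acetate pH 7.5, 10mM Mg acetate, 0.01% Tween-20, 0.05% BSA. qHTS titration; luminescence read by CCD imager.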
NPR1 antag = antagonists of human natriuretic peptide receptor Npr1; P16066; HEK293 hNpr1 GloSensor cGMP, ANP-stimulated luminescence; Potency, µM (highest dose often 46.3 µM), for the others: at the highest dose activity change, negative = inhibition, most hits filed as inhibitors; actives 1.6% (n = 76,000); AID 1347048; calls by dose curve; further: on the % scale 0 is the no-effect control and ±100 the full control effect; nearly all actives have a fitted effect of over 60% in size
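Compound pre-incubated 30 min at room temperature on GloSensor-loaded HEK293 cells stably carrying hNpr1 and the pGS-40F cGMP biosensor. Stimulation uses hNppA at 0.1 nM final; luminescence is taken at baseline and 20 min post-agonist.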
FLuc SDR no ATP = firefly luciferase binding stabilization, ATP absent; actives 7.8% (n = 1,300); Purified FLuc-C-HiBiT, Nano-Glo HiBiT luminescence, no ATP; shares compounds with FLuc inh-1; AID 1963318; Potency, µM (titrated, usually from 32.7 µM), for the others: at the highest dose activation (signal gain), most hits filed as activators; further: nearly all actives have a fitted effect of over 55% in size
FLuc SDR ATP = stabilizes firefly luciferase with ATP present. Potency, µM (series often up to 32.7 µM), for the others: top-dose activation (gain of signal), actives largely listed as activators. shares compounds with FLuc inh-1. purified FLuc-C-HiBiT + ATP, HiBiT complementation luminescence. AID 1963319. actives 8.7% (n = 1,300);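 further: signal reports ligand binding via conformational change of the enzyme rather than luciferase catalysis; % of control where 0% means no effect; nearly all actives have a fitted effect of over 55% in size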
FLuc inh-2 = firefly luciferase enzyme inhibition | shares compounds with FLuc inh-1 | purified FLuc-C-HiBiT enzyme, luciferin luminescence | Potency, µM (highest dose often 32.7 µM), for inactives: at the highest dose activity change, negative = inhibition, most hits filed as inhibitors | actives 42% (n = 1,300); further: on the % scale 0 is the no-effect control and ±100 the full control effect; nearly all actives have a fitted effect of over 70% in size
Active calls of the source: *; [ ] = dose if it differs, or a comment. Unless noted, the call rests on the fitted dose curve; in most records, active means well fitted curve in the direction sought with a large enough effect; inconclusive means small, poorly fitted or top-dose-only effect, or another doubt; inactive means no such curve, though single readings can be large; an effect the other way counts as inactive or inconclusive. Potency means the concentration at half of the fitted maximal effect.

Results for COCCN1C(=O)CO[C@H]2CN(c3ncccn3)C[C@H]21 ?
3T3 cytotox: -4%[174 µM]; GPT2 inhibitor: inconclusive; HEK cytotox: -11%[230 µM]; FLuc inh-1: inactive; NPR1 antag: 4%[70.6 µM]

How did Cc1cc(C)c(CNC(=O)c2cc(-c3ccccc3F)cc3c2OCCN3C(C)C)c(=O)[nH]1 do in these assays?
3T3 cytotox: inconclusive; GPT2 inhibitor: -12%; HEK cytotox: inconclusive; FLuc inh-1: inactive; NPR1 antag: 1%

What do the screens show for `Cc1ccc(-c2cc(N3CCC(CNC(=O)c4ccc5nc[nH]c5c4)CC3)n[nH]2)cc1`?
3T3 cytotox: inconclusive; GPT2 inhibitor: inconclusive; HEK cytotox: inconclusive; FLuc inh-1: 14µM*; NPR1 antag: -25%; FLuc SDR no ATP: 20%; FLuc SDR ATP: 15%; FLuc inh-2: inconclusive

Results for COC[C@@H]1CN(C(=O)CCn2cc(C)cn2)C[C@H]1c1nc(C2CC2)no1 ?
3T3 cytotox: 4%; GPT2 inhibitor: -9%; HEK cytotox: inconclusive; FLuc inh-1: inactive; NPR1 antag: 5%

What do the screens show for `CCOC(=O)C1CCN(C(=O)c2cn3cc(-c4ccc(OC)cc4)sc3n2)CC1`?
3T3 cytotox: inconclusive; GPT2 inhibitor: inactive; HEK cytotox: inconclusive

What do the screens show for `COc1ccc(NC(=O)Cn2c(-c3ccc(Cl)cc3)nc(C)cc2=O)cc1`?
3T3 cytotox: inconclusive; GPT2 inhibitor: -12%; HEK cytotox: inconclusive; FLuc inh-1: inactive; NPR1 antag: -14%

What do the screens show for `Cc1ccc(-c2nc3ccccc3s2)cc1NC(=O)COc1ccccc1`?
FLuc SDR no ATP: 13%; FLuc SDR ATP: 8%; FLuc inh-2: -9%

How did COc1ccc(-c2cc3c(cn2)CN(Cc2ccncc2)CCN3)cc1 do in these assays?
3T3 cytotox: inconclusive; GPT2 inhibitor: -2%[88.5 µM]; HEK cytotox: inconclusive; FLuc inh-1: 3.2µM*; NPR1 antag: inconclusive; FLuc SDR no ATP: 25%[49.3 µM]; FLuc SDR ATP: inconclusive; FLuc inh-2: inconclusive

What do the screens show for `CCc1ccc(C(=O)NC2CCN(c3cc(-c4cccs4)[nH]n3)CC2)cc1`?
3T3 cytotox: inconclusive; GPT2 inhibitor: -23%; HEK cytotox: inconclusive; FLuc inh-1: inactive; NPR1 antag: -25%

Results for COc1ccc(C(=O)NCCn2ccn3nc(-c4ccc(C)cc4C)cc3c2=O)c(C)c1 ?
3T3 cytotox: inconclusive; GPT2 inhibitor: inactive; HEK cytotox: inconclusive; FLuc inh-1: 3.5µM*; NPR1 antag: inconclusive; FLuc SDR no ATP: 24%; FLuc SDR ATP: 15%; FLuc inh-2: 5µM*

What do the screens show for `c1cc(CN2CCC(N3CC(OCC4CC4)C34CCOCC4)CC2)ccn1` (stereo not given)?
3T3 cytotox: -6%; GPT2 inhibitor: inactive; HEK cytotox: -21%; FLuc inh-1: inactive; NPR1 antag: 6%

How did COc1ccccc1CN1CCCn2nc(C)c(-c3cccnc3N3CCOCC3)c21 do in these assays?
3T3 cytotox: inconclusive; GPT2 inhibitor: inactive; HEK cytotox: inconclusive; FLuc inh-1: inactive; NPR1 antag: -16%[70.6 µM]

How did O=C(Nc1nc2ccccc2s1)c1ccc2c(c1)OCCN(CCC(F)(F)F)C2 do in these assays?
3T3 cytotox: inconclusive; GPT2 inhibitor: inactive; HEK cytotox: 20µM*; FLuc inh-1: 13µM*; NPR1 antag: inconclusive; FLuc SDR no ATP: 13%[49.3 µM]; FLuc SDR ATP: 10%[49.3 µM]; FLuc inh-2: inconclusive

How did O=C1NCCCCCCN(C(=O)Nc2ccc3c(c2)OCCO3)[C@H]2CCC[C@@H]12 do in these assays?
3T3 cytotox: -17%; GPT2 inhibitor: 4%; HEK cytotox: -9%; FLuc inh-1: 1.1µM*; NPR1 antag: inconclusive; FLuc SDR no ATP: inconclusive; FLuc SDR ATP: inconclusive; FLuc inh-2: 3.5µM*

What do the screens show for `CCn1cc(-c2ccc(F)cc2)cc1C(=O)O`?
3T3 cytotox: -20%; GPT2 inhibitor: -5%; HEK cytotox: -14%; FLuc inh-1: inactive; NPR1 antag: -13%; FLuc SDR no ATP: 16%; FLuc SDR ATP: 11%; FLuc inh-2: -8%
